Results filed as inconclusive are left out. Unmarked numbers belong to inactive results. Calls of active or inactive are those of the source. Calls follow the shape of the dose curve; as a rule, active = well fitted inhibition curve with a large enough effect; inconclusive = small, poorly fitted or top-dose-only effect; inactive = flat fitted curve, though single readings scatter. Where a SMILES comes first, the peptide text is derived from it. [ ]: non-standard residue; d: D form. ξ: configuration not given here. ξLac(3-iPr) = CC(C)CC(O)C(=O)O; NMeV = CN[CH](C(=O)O)C(C)C; βAla = NCCC(=O)O
Tested on: HEK293
Assay: Cytotoxic Profiling of Annotated Libraries Using Quantitative High-Throughput Screening (AID 1296008); also: nearly all actives have a fitted effect of over 60% in size
Conditions: Five cell lines viability, CellTiter-Glo ATP luminescence, 48-72 h; max response: hits give low values
Procedure, shortened: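 Cytotoxicity was measured as CellTiter-Glo ATP luminescence, read after 10 min at room temperature. Compound treatment of the cells lasted 48 or 72 hr at 37 degrees Celsius in a qHTS format.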
% is scaled to controls: 0 for no effect and ±100 for the full control effect; potency is read from the fitted curve at half-maximal effect.

| Structure (SMILES) | max response | Potency |
| --- | --- | --- |
| CC(C)C(CO)Nc1nc(Nc2ccc(C(=O)O)c(Cl)c2)c2ncn(C(C)C)c2n1 (centres undefined) | -4.16% |  |
| C#CC[C@H](c1nc2cc(Cl)ccc2c(=O)n1Nc1ccccc1)N(CCCN)C(=O)c1cccc(Cl)c1F |  | 1.46 µM (active) |
| CN(C)c1nc(NC2CCC(NCCc3ccc(Br)cc3OC(F)(F)F)CC2)nc2ccccc12 (centres undefined) |  | 5.17 µM (active) |
| C/C=C/C=C/C=C/C(=O)OC1C=C(C=O)C(O)(C(=O)O)C2(C)CCCC(C)(C)C12 (centres undefined) | 1.26% |  |
| COc1cc(O)c2c(c1)C1=CC(O)C(O)CC1(C)OC2=O (centres undefined) | -5.55% |  |
| CN(C)CCCCC(=O)Nc1ccc(NC(=S)NC(=O)c2ccc(C(C)(C)C)cc2)cc1 |  | 6.51 µM (active) |
| CC1C(=O)CC2C3CCC(C(=O)O)C12CC3(C)CO (centres undefined) | 0.671% |  |
| C[C@@H]1O[C@@H](O[C@H]2[C@H](O[C@H]3CC[C@@]4(C)C(CC[C@]5(C)C4CC=C4[C@@H]6CC(C)(C)CC[C@]6(C(=O)O[C@@H]6OC[C@H](O)[C@H](O)[C@H]6O[C@@H]6O[C@@H](C)[C@H](O[C@@H]7O[C@H](CO)[C@@H](O)[C@H](O)[C@H]7O)[C@H](O)[C@H]6O)[C@H](O)C[C@]45C)C3(C)C)O[C@H](CO)[C@@H](O[C@@H]3OC[C@@H](O)[C@H](O)[C@H]3O)[C@@H]2O)[C@H](O)[C@H](O)[C@H]1O (some centres undefined) | 4.66% |  |
| CC(C)CC1OC(=O)C2CCCN2C(=O)CCNC(=O)C(Cc2ccccc2)NC(=O)C(C(C)C)N(C)C(=O)C(C(C)C)N(C)C1=O (centres undefined) (cyclo([ξLac(3-iPr)][NMeV][NMeV]F[βAla]P); configuration not given here) | 4% |  |

Source: PubChem BioAssay (NCATS)
